Compounds with a hit are over-represented: about 18% of the library has one in this group of screens.
TDP1 inh – inhibitors of human tyrosyl-DNA phosphodiesterase TDP1 | Q9NUW8 | recombinant TDP1, AlphaScreen DNA substrate cleavage | Potency, µM (doses to about 130 µM), inactives show at the highest dose activity change, negative = inhibition, usual class: inhibitors | actives 0.28% (n = 350,000); further: potency means the concentration at half of the fitted maximal effect; on the % scale 0 is the no-effect control and ±100 the full control effect; nearly all actives have a fitted effect of over 40% in size
Target sequence (Q9NUW8 whole entry, looked up): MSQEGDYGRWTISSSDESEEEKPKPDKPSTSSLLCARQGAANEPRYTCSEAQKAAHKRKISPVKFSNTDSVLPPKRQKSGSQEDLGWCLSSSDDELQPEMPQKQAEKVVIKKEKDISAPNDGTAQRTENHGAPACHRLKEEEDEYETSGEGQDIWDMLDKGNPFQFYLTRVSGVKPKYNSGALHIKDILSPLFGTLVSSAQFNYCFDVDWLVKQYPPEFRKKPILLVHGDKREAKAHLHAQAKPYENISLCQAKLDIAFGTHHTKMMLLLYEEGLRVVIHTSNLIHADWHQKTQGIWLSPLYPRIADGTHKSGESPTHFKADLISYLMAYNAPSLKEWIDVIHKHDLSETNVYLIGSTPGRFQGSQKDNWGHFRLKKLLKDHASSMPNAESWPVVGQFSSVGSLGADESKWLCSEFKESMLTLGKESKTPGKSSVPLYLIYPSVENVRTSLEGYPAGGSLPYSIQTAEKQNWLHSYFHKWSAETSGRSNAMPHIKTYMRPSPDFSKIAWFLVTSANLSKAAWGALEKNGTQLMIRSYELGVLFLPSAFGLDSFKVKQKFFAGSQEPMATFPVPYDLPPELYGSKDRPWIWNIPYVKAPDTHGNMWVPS
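Steps: enzyme plus compound, 15 min RT; add biotin/phosphotyrosine-FITC oligonucleotide (15 nM final), react 5 min; add donor/acceptor beads (10 ug/ml final), 10 min; read AlphaScreen. Tdp1 at 1 nM final.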
TGFb SMAD3 inh – inhibitors of TGF-b signaling. HepG2 CAGA-GFP TGF-b/SMAD3 reporter, GFP fluorescence, 18 h; TGF-beta stimulated, 500 pg/mL final. Potency, µM (titrated, usually from 46.1 µM), for the others: at the top dose activity, negative = inhibition, hits mostly inhibitors. actives 1.2% (n = 410,000); further: potency means the concentration at half of the fitted maximal effect; on the % scale 0 is the no-effect control and ±100 the full control effect; nearly all actives have a fitted effect of over 65% in size
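TGF-beta reporter screen: HEPG2 CAGA-GFP, 1% FBS, 500 pg/mL TGF-beta final, 18 h; per-cell GFP summed per well; curves fitted and categorized by class.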
IL-1B inflam inh – inflammasome signaling inhibition, IL-1 beta readout | THP-1 LPS/ATP IL-1B secretion, AlphaLISA, 16 h; hits give low values | activity change, % at 57.5 µM | actives 4.7% (n = 360,000) | AID 743279; in the data active means activity change below about -50%; inconclusive means mostly about -30% to -49%; further: on the % scale 0 is the no-effect control and ±100 the full control effect
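THP-1 cells pretreated 1 hr with compounds (up to 57.5 uM final), then stimulated with LPS (250 ng/mL final) plus ATP (1.25 mM final); secreted IL-1B measured by AlphaLISA after 16 hr, decreased signal indicating inhibition.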
TDP1 cell noCPT – qHTS for Inhibitors of human tyrosyl-DNA phosphodiesterase 1 (TDP1): qHTS in cells in absence of CPT; DT40 Tdp1-/- hTDP1 cells, no CPT, ATP luminescence, 48 h; Potency, µM (series often up to 46.2 µM), inactives show at the highest dose activity change, negative = growth inhibition, usual class: inhibitors; actives 15% (n = 420,000); further: potency means the concentration at half of the fitted maximal effect; on the % scale 0 is the no-effect control and ±100 the full control effect; nearly all actives have a fitted effect of over 55% in size
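Stably hTDP1-transfected Tdp1-null chicken DT40 cells were treated with library compounds minus camptothecin and grown for at least 48 hr at 37 °C, after which cellular ATP was quantified by luminescence.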
DT40 TDP1 CPT – growth inhibition of DT40 Tdp1-/-;hTDP1 cells with camptothecin (screen for TDP1 inhibitors); chicken DT40 Tdp1-/-;hTDP1 cells + 20 nM CPT, ATP luminescence, 48 h; actives 12% (n = 420,000); AID 686979; Potency, µM (highest dose often 46.2 µM), inactives show top-dose activity change, negative = growth inhibition, hits mostly inhibitors; further: potency means the concentration at half of the fitted maximal effect; on the % scale 0 is the no-effect control and ±100 the full control effect; nearly all actives have a fitted effect of over 55% in size
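Chicken DT40 Tdp1-/- cells stably complemented with human TDP1 were seeded at 400 cells/well in medium containing 20 nM camptothecin, exposed to pin-transferred compounds, and grown at 37 °C for at least 48 hr. Viability was read as ATP luminescence.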
HepG2 tox – counter-screen for TGF-b inhibitors: cytotoxicity in HepG2 cells; HepG2 CAGA-GFP viability, ATP luminescence, 18 h; Potency, µM (series often up to 46.1 µM), for inactives: at the top dose activity change, negative = cytotoxicity, hits mostly cytotoxic; actives 0.76% (n = 410,000); AID 588856; further: potency means the concentration at half of the fitted maximal effect
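HepG2 CAGA-GFP cells (1000/well, DMEM with 1% FBS) received compound, then TGF-beta at 500 pg/mL final, and were incubated 18 hours at 37 degrees C. Viability was read by CellTiter-Glo luminescence. Media-only wells were set as complete cell-killing and DMSO as no toxicity.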
Active calls of the source: *; u = inconclusive; x = no result shown; [ ] = dose if it differs, or a comment. Unless noted, the call rests on the fitted dose curve; in most records, active means well fitted curve in the direction sought with a large enough effect; inconclusive means small, poorly fitted or top-dose-only effect, or another doubt; inactive means no such curve, though single readings can be large; an effect the other way counts as inactive or inconclusive.

SMILES	TDP1 inh	TGFb SMAD3 inh	IL-1B inflam inh	TDP1 cell noCPT	DT40 TDP1 CPT	HepG2 tox
CCCn1c(N2CCN(C(=O)Nc3ccc(Cl)cc3)CC2)nc2ccccc21	0%	-5%	u	23µM*	u	-36%
CC(=O)Nc1ccc(S(=O)(=O)Oc2ccc(N3C(=O)C4CCCCC4C3=O)cc2)cc1 (stereo unspecified)	6%	-25%	26	18µM*	16µM*	2%
Cc1cc(CN2CCC(n3nccc3NC(=O)c3ccccc3Cl)CC2)cc(C)c1O	1%	14%	-5	-26%	-7%	-3%
CN(C)c1ccc(-c2ccnc3c2CC(C)(C(=O)Nc2ccccc2)O3)cc1 (stereo unspecified)	x	7%	0	-22%	3%	6%
CCCCN(CCCNC(=O)c1ccc2nc(N3CCOCC3)sc2c1)Cc1ccccc1	4%	32%	31	16µM*	u	-21%
OB(O)c1cc2ccccc2s1	4%	47%	x	u	-22%	-4%
COc1ccc(CN(Cc2ccccc2)C(=O)c2ccccc2N)cc1COc1ccc(NC(C)=O)cc1	1%	x	x	x	x	x
CN(C)Cc1nc2ccccc2c(=O)n1Cc1nc(-c2cc3ccccc3o2)cs1	10%	-19%	32	18µM*	u	-28%
COc1ccc(Cc2nnc(NC(=O)c3ccccc3C)s2)cc1	x	-15%	-5	u	u	-2%
Cc1ccccc1NC(=O)CSc1ccc(-c2ccco2)nn1	3%	u	22	u	u	-1%
Cc1cc(NC(=O)CSc2nnc(-c3ccccc3)c(-c3ccccc3)n2)no1	-8%	u	-3	5.2µM*	3.7µM*	1%
CCOC(=O)c1cncc(O)c1	1%	-1%	0	4%	-4%	3%
Cc1cccc(Cn2c(=O)n(Cc3ccc4c(c3)OCO4)c(=O)c3oc4ccccc4c32)c1	8%	-3%	x	-12%	-17%	-1%
CCOC(=O)c1c(C)nc2sc3c(=O)n(-c4ccc(C(C)=O)cc4)cnc3c2c1-c1ccc(OC)cc1	8%	-10%	37	16µM*	-113%	0%
CCN(CC(=O)NCc1ccc(Cl)cc1)C(=O)CCc1ccccc1	x	8%	9	u	u	-19%
COc1cccc(Cn2c(CNS(=O)(=O)c3ccc4c(c3)CCCC4)nc3cccnc32)c1	4%	u	x	u	u	-12%
Cc1cc(C(=O)Nc2ccccc2-c2nc(CNC(=O)c3ccc(F)cc3F)c(C)o2)c(C)o1	x	x	x	-20%	-3%[9.04 µM]	x
Cc1noc(C)c1NC(=O)N(C)C[C@H]1OCCCC[C@@H](C)Oc2ccc(NC(=O)Nc3ccc(F)cc3)cc2C(=O)N([C@@H](C)CO)C[C@H]1C	x	7%	11	18µM*	u	-6%
CCc1ccc(-c2nc(CN3CCC(C(=O)N4CCN(c5ccccc5)CC4)CC3)c(C)o2)cc1	9%	-23%	u	16µM*	u	-23%
CC(C)(C)c1nc(NCCN2CCOCC2)c2nnn(Cc3ccccc3Cl)c2n1	4%	-5%	-9	10µM*	10µM*	-21%
CN(CCc1ccccc1)C(=O)c1ccc(NC(=O)Cc2ccc(NC(=O)C3CCN(C(=O)CCc4ccccc4)CC3)cc2)cc1	x	-9%	23	7.3µM*	15µM*	15%
NC(N)=NN=Cc1ccnc2ccccc12	x	18%	-104*	u	15µM*	-7%
Cc1ccc(C2CC(=O)n3nc(-c4ccc(F)cc4)nc3S2)cc1 (stereo unspecified)	x	0%	x	u	u	5%
C[n+]1ccc(C(=O)Nc2ccccc2Cl)cc1	x	2%	-1	0%	4%	7%
CCN(CC)C(=O)c1ccc(N)cc1	0%	-5%	-21	7%	1%	-11%
SMILES	TDP1 inh	TGFb SMAD3 inh	IL-1B inflam inh	TDP1 cell noCPT	DT40 TDP1 CPT	HepG2 tox
CC(=O)Nc1cc(-c2ccc(F)cc2)cn2c(-c3ccc(F)c(Cl)c3)cnc12	x	-6%	-13	23µM*	u	-27%
CCN1CCCc2cc(CN(CCN3CCOCC3)C(=S)Nc3ccc(OC)c(Cl)c3)ccc21	6%	0%	0	9.2µM*	u	1%
CC(Oc1ccc(Cl)cc1)c1ccnn1S(=O)(=O)c1ccccc1 (stereo unspecified)	-7%	2%	-12	-4%	-17%	-22%
O=C(CN1CCN(C(=O)c2cccc(-n3cnnn3)c2)CC1)Nc1ccccc1Cl	0%	2%	2	u	-28%	-2%
CCOc1ccc(C(=O)CSc2nnc3cc(C)c4ccccc4n23)cc1	1%	-23%	x	-21%	6%	-2%
COc1ccccc1Cc1c(C2CCCCC2)nc2ccc(Br)cn12	x	u	0	6.5µM*	8.2µM*	-26%
Cc1ccc(-c2cc(-c3ccc(C)cc3O)[nH]n2)cc1	x	u	14	u	5%	-33%
COC(=O)c1cc(OC)c(OC)cc1NC(=O)c1cccc(OC)c1OC	3%	2%	55	5.8µM*	u	-1%
COc1ccc(C(=O)c2c3ccc([N+](=O)[O-])cc3[n+]([O-])n2CCCC(N)=O)cc1	3%	u	5	21µM*	9.2µM*	-26%
CCOC(=O)c1cc(-c2ccc(C)cc2)n(CCC(=O)Nc2ccc(OC)c(OC)c2)c1C	9%	-72%	x	18µM*	u	-2%
O=C(c1ccc([N+](=O)[O-])o1)N1CCN(c2nc3c(F)cc(F)cc3s2)CC1	4%	u	-71*	u	u	24%
COc1ccc(-c2nnc3n(CCc4ccccc4)c(=O)c4ccccc4n23)cc1OC	0%	-8%	u	23µM*	u	12%
Cc1ccc2c(c1)N(C(=O)CCC(=O)NCc1ccccc1Cl)CC(C)O2 (stereo unspecified)	9%	-23%	x	u	u	-15%

High-throughput results (PubChem BioAssay)
